# Shown are actives, neighbours in structure and some others; about 4.3% of the full set was active somewhere.
# ADAM10 inh: inhibitors of human ADAM10; recombinant ADAM10, EDANS/DABCYL FRET peptide cleavage, 3 h; inhibition, % at 7 µM; hit rate 0.62% among 370,000;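 active means inhibition above a per-campaign cutoff equal to the mean of compounds falling between control-based bounds plus 3 SD, cut at about 20% in these data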;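 further: 0% = DMSO wells while the 100% control is not disclosed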
# ADAM17 inh: inhibits human ADAM17; P78536; recombinant ADAM17, EDANS/DABCYL FRET peptide cleavage; inhibition, % at 6.95 µM; hit rate 0.83% among 370,000; AID 720648;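 active means inhibition above the mean of compounds lying between control limits plus 3 SD, set per campaign, cut at about 8.5% in these data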;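 further: 0% = DMSO-only wells as the low control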
# FAS-TE inh: FAS thioesterase (human) inhibition. P49327. recombinant FAS-TE, OMFH fluorogenic substrate, fluorescence endpoint. inhibition, % at 15 µM. hit rate 0.67% among 360,000. AID 602261;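 active means compounds whose normalised, plate-corrected inhibition of enzyme fluorescence in the single-dose primary screen is 50% or more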;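 further: 0% = DMSO with enzyme and 100% = substrate without enzyme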
# NR3A LBD binder: modulates the human NR3A ligand-binding domain; NR3A LBD differential scanning fluorimetry, Tm shift; 0% = protein alone, 100% = glycine-bound protein; Tm shift relative to glycine control, % at 25 µM; hit rate 2.5% among 340,000; AID 1259313;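 active means melting temperature shift of at least 10% of the positive control shift, at one fixed dose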
# sPLA2-III inh: Blocks human group III sPLA2 activity; QFRET BODIPY PC-A2 liposome hydrolysis, fluorescence; Q9NZ20; AID 743126; hit rate 0.56% among 370,000; inhibition, % at 12.2 µM;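 active means inhibition above mean plus 3 SD of compounds lying within the high and low control bounds, cut at about 19% in these data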;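 further: 0% = median of test compound wells and 100% = no enzyme DMSO wells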
# Target sequence (Q9NZ20 whole entry, looked up): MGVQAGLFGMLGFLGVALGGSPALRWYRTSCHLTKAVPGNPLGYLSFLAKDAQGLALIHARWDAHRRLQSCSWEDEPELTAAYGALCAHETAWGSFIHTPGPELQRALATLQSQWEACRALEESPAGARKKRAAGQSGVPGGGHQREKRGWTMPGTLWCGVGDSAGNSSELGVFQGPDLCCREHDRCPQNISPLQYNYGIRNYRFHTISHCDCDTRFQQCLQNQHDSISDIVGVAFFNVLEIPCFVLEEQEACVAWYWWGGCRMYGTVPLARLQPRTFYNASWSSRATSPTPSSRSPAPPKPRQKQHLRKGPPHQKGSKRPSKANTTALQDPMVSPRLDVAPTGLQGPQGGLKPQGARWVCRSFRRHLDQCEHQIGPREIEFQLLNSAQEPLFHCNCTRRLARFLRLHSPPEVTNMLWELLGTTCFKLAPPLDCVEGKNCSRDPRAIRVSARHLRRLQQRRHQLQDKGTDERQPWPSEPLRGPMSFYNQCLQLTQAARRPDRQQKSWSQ
# ADAM10 counter: inhibits human ADAM10 in ADAM17 exosite counter-screen; shares compounds with ADAM17 inh; recombinant ADAM10, EDANS/DABCYL FRET peptide cleavage, 3 h; inhibition, % at 6.95 µM; hit rate 47% among 2,900;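 active means mean inhibition over the triplicate runs exceeds the activity threshold set in the earlier primary screen, cut at about 20% in these data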;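 further: 0% = DMSO wells and 100% = marimastat wells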
# ADAM17 confirm: human ADAM17 inhibition, confirmation. shares compounds with ADAM17 inh. recombinant ADAM17, EDANS/DABCYL QFRET peptide cleavage. inhibition, % at 6.95 µM. hit rate 65% among 2,900. AID 743257;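 active means mean inhibition across replicates above the hit cutoff set in the primary screen, cut at about 8.5% in these data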;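 further: 0% = DMSO wells and 100% = marimastat wells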
# An asterisk follows results filed as active; . = not tested or not shown.
SMILES,ADAM10 inh,ADAM17 inh,FAS-TE inh,NR3A LBD binder,sPLA2-III inh,ADAM10 counter,ADAM17 confirm
Cc1cccc(Nc2ncccc2C(=O)NCc2cccs2)c1C,15.8,10.0*,21.1,-0.6,-9.6,26.8*,15.4*
CCCCOC(=O)c1ccc(NC(=O)COC(=O)CN2C(=O)NC3(CCCC3)C2=O)cc1,5.4,9.2*,5.1,0.3,-9.7,21.4*,12.5*
Cc1ccccc1OCc1nc(-c2ccc(NC(=O)c3cccs3)cc2)no1,5.0,11.9*,21.8,20.5*,-7.3,-63.3,-12.3
C#CCN(C)S(=O)(=O)c1ccc(N2CCCC2)cc1Br,1.7,0.2,.,.,5.0,.,.
COc1ccc(N2C(=O)C3C(C2=O)C3(c2ccccc2)c2ccccc2)cc1 (configuration not stated),17.2,12.5*,20.1,3.7,-6.2,9.4,7.1
Cc1cc(C)c2sc(N(CCN(C)C)C(=O)c3ccc4ccccc4c3)nc2c1,2.8,10.1*,21.2,0.7,-9.4,8.0,8.2
Cc1ccc(NC(=O)CSc2nccn2Cc2ccco2)c(C)c1,-0.6,3.2,0.4,2.9,-4.3,.,.
N=C1/C(=C/c2cccn2CCOc2ccccc2)C(=O)N=C2SC=C(c3ccccc3)N12,11.4,9.7*,41.2,23.3*,-2.5,14.8,13.8*
CCOC(=O)c1c(NC(=O)CSc2c[nH]c3ccccc23)sc2c1CCC2,18.4,9.8*,30.6,2.7,-32.2,33.6*,20.6*
Cc1ccc2nc(SCC(=O)Nc3cccc(S(=O)(=O)N(C)C)c3)[nH]c2c1,19.4,11.6*,10.7,-7.0,-43.6,12.0,10.6*
C=C(CN(C)C)C(=O)c1cc(OC)c(OC)cc1OC,11.8,3.0,-4.3,-1.7,-0.5,.,.
COC(=O)c1ccc(Cn2ccc3ccc(-c4ccc5ccn(C(=O)c6ccccc6C)c5c4)cc32)cc1,-28.6,-6.8,.,.,0.6,.,.
O=C1C(Cc2ccccc2)NC(=S)N1c1ccccc1 (configuration not stated),13.3,10.1*,-3.4,0.3,-63.1,-1.9,1.8
CCc1ccc(/C=N/NC(=O)c2cc(-c3ccccc3OC)nc3ccccc23)s1,8.0,9.2*,25.3,0.9,-4.5,-29.9,5.4
CCOC(=O)c1c(NC(=O)CSc2c[nH]c3ccccc23)sc2c1CCCC2,8.8,9.7*,24.0,2.8,-23.6,23.9*,16.7*
O=[N+]([O-])c1cccc(-c2c(-c3ccccc3)ncc3ccc(F)cc23)c1,4.5,10.7*,25.0,-5.2,12.5,6.4,5.2
COCCNC(=S)N1C[C@H]2CON(C)[C@H]2C[C@H]1c1ccccc1Br,-2.2,9.4*,.,.,12.3,-9.9,-1.6
Cc1ccc(N(CC(=O)Nc2cc(Cl)ccc2Oc2ccccc2)S(C)(=O)=O)c(C)c1,16.2,13.5*,32.3,-8.3,-26.4,40.7*,21.8*
CC[C@H]1OC(=O)[C@H](C)[C@@H](O[C@H]2C[C@@](C)(OC)[C@@H](O)[C@H](C)O2)C(C)[C@@H](O[C@@H]2O[C@H](C)C[C@H](N(C)C)[C@H]2O)[C@](C)(O)C[C@@H](C)CN(C)[C@H](C)[C@@H](O)[C@]1(C)O (some centres not stated),-10.4,-0.4,.,.,16.4,.,.
COc1ccccc1N1CCN(C(=O)c2ccccc2Oc2ccccc2)CC1,13.5,15.0*,6.1,0.1,0.2,-1.8,-0.3
Cc1ccc(S(=O)(=O)N2CCCC2c2cccc3[nH]cc(C)c23)cc1 (configuration not stated),-0.4,1.5,.,.,-58.6,.,.
CC(C)C[C@@]12C(=O)N(c3cccc(F)c3)C(=O)N1[C@H](c1ccc(Br)cc1)[C@@H]1C(=O)N(C(C)(C)C)C(=O)[C@@H]12,5.1,-3.1,47.7,-5.9,-4.5,.,.
Cc1ccc([C@@H]2[C@@H]3C(=O)N(C)C(=O)[C@@H]3[C@]3(Cc4ccccc4)C(=O)N(CCO)CC(=O)N23)o1,-9.2,-3.7,-10.7,2.1,0.9,.,.
N#Cc1c(NC(=O)c2ccccc2)sc2c1CCCCC2,-110.3,-7.9,8.7,0.5,10.4,.,.
COc1ccc(-c2noc(C3CCCN(C(=O)Nc4ccc(C)c(F)c4)C3)n2)cc1 (configuration not stated),4.8,9.8*,.,.,-21.6,18.0,9.2*
SMILES,ADAM10 inh,ADAM17 inh,FAS-TE inh,NR3A LBD binder,sPLA2-III inh,ADAM10 counter,ADAM17 confirm
N/C(=N\c1nc2c(c(=O)[nH]1)CCCC2)Nc1ccccc1,-2.7,-2.4,-4.7,-1.4,-1.1,.,.
CC(C)c1c(C(=O)N/N=C/c2ccncc2)nnn1-c1nonc1N,5.5,1.6,-3.8,-10.8,-3.5,.,.
C=CCCC(=O)N1CCCC(Cc2cccc(Cl)c2)(C(=O)OCC)C1 (configuration not stated),9.7,9.1*,4.8,-1.5,-1.5,-6.0,0.2
Cc1ccc(/C=N/Nc2cc(C)nc(NCc3ccccc3)n2)cc1,9.9,7.7,26.5,1.1,-22.6,.,.
Cc1nn(Cc2noc(C(=O)NCc3ccccn3)n2)c(C)c1Br,8.7,9.6*,-7.0,0.3,3.3,-2.1,1.1
CC1CCCN(c2nc(NCc3ccco3)nc(N)c2[N+](=O)[O-])C1 (configuration not stated),18.0,9.7*,10.3,1.3,-35.6,0.7,5.2
CN(C)S(=O)(=O)c1ccc(/C(O)=C2/C(=O)C(=O)N(Cc3cccnc3)C2c2ccco2)cc1 (configuration not stated),0.4,12.3*,-6.3,1.8,9.3,3.0,2.1
C[C@H](CO)N1C[C@H](C)[C@H](CN(C)S(=O)(=O)c2ccccc2)OCc2ccccc2-c2c(n(C)c3ccccc23)C1=O,-1.2,-2.8,-5.8,.,-1.4,.,.
CC(C)(C)NC(=O)CN(Cc1cccs1)C(=O)C1COc2ccccc2O1 (configuration not stated),-8.7,-3.6,-5.2,-1.6,-6.3,.,.
O=C(CCC(=O)Nc1ccccc1)NCCO,2.8,11.3*,-9.4,-0.1,7.8,-7.8,-2.2
COc1cc(NC(=O)C2CCCN(S(=O)(=O)c3ccc(Cl)s3)C2)cc(OC)c1 (configuration not stated),4.6,10.1*,.,.,-24.0,35.4*,19.1*
COc1ccc(/C=N/NC(=O)C(=O)/C=C2\NC3(CCCC3)Cc3ccccc32)cc1,9.9,11.4*,11.2,0.9,12.7,8.9,8.4
Cc1cc(NC(=O)/C=C/c2cccc(F)c2)n(-c2nc3ccccc3[nH]2)n1,3.5,1.9,-0.2,4.8,5.5,.,.
Cc1ccc(CNC(=O)C(=O)NCC2OCCCN2S(=O)(=O)c2cccs2)cc1 (configuration not stated),3.6,10.5*,0.0,9.6,-8.2,-2.0,0.1

# Screening data deposited in PubChem BioAssay by several laboratories.
